Screening results (PubChem)
HT1080 IDH1KD tx – HT-1080 IDH1 knockdown cell toxicity (counter line); HT-1080 IDH1 knockdown viability, ATP luminescence, 48 h; Potency, µM (series often up to 46.1 µM), without a hit: at the highest dose activity, negative = toxicity, hits mostly cytotoxic; 2% of 360,000 active; AID 686971;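 note: 0% = DMSO wells and -100% = cell-free medium wells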
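In this qHTS, HT-1080 cells depleted of IDH1 are exposed for 48 h at 37 °C to compound titrations. Toxicity is scored from CellTiter-Glo luminescence, with DMSO as full viability and medium alone as none.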
KB-3-1 tox – KB-3-1 parental cell cytotoxicity; Potency, µM (series often up to 46.1 µM), actives largely listed as cytotoxic; 1.4% of 400,000 active; AID 1347075; KB-3-1 viability, CellTiter-Glo ATP luminescence, 72 h; note: % is set by controls: 0 for no effect and ±100 for the full control effect; nearly all actives have a fitted effect of over 60% in size
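Here the drug-naive KB-3-1 line serves as comparator for MDR sub-line selectivity; cells received compound titrations, 72 h at 37 °C, then CellTiter-Glo readout.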
KB-V1 MDR tox – kills drug-selected multidrug resistant KB-V1 cells; 3.4% of 400,000 active; AID 1347076; Potency, µM (doses to about 46.1 µM), hits mostly cytotoxic; KB-V1 MDR cells viability, CellTiter-Glo, 72 h; note: % is set by controls: 0 for no effect and ±100 for the full control effect; nearly all actives have a fitted effect of over 60% in size
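Cells of the MDR subline KB-V1 are plated, dosed with compound at multiple concentrations, and incubated 72 h at 37 degrees C; CellTiter-Glo is then added and luminescence read after 10 min.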
SW480 rerep – DNA re-replication induction in SW480 cells; SW480 DNA re-replication, Hoechst DNA content imaging, 48 h; Potency, µM (top dose mostly 46.1 µM), for the others: top-dose re-replication activation, usual class: activators; 1.8% of 340,000 active; AID 624297; note: % of control where 0% means no effect; nearly all actives have a fitted effect of over 55% in size
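Image-based read-out: total Hoechst fluorescence of nuclei (405 nm excitation, 500-530 nm emission), with hits raising the fraction of high-intensity nuclei. SW480 colon cells incubated 48 hr with compounds at 37 C.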
MCF10A rereplic – inducers of DNA re-replication in MCF 10A breast cells. MCF 10A DNA re-replication, Hoechst nuclear intensity, 48 h. 2.9% of 350,000 active. Potency, µM (highest dose often 46.1 µM), inactives show top-dose activity, positive = re-replication, usual class: activators; note: % of control where 0% means no effect; nearly all actives have a fitted effect of over 50% in size
HT1080NT lethal – kills 2HG-producing HT-1080-NT fibrosarcoma cells | Potency, µM (doses to about 46.1 µM), for inactives: top-dose activity, negative = less viability, usual class: cytotoxic | 1.6% of 360,000 active | AID 686970 | HT-1080-NT fibrosarcoma viability, CellTiter-Glo ATP luminescence, 48 h;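 note: NT is the 2HG producing partner of a matched IDH1 knockdown line; 0% = DMSO-treated cells and -100% = media-only wells without cells; nearly all actives have a fitted effect of over 55% in size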
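HT-1080-NT; 750 cells/well; 5% FBS RPMI; 48 h compound, 37 degrees C; CellTiter-Glo luminescence; curve fitting and curve-class assignment.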
Starred values were filed as active, the others as inactive; i = inactive; ? = inconclusive; . = not tested or not shown; [ ] = dose if it differs, or a comment. Rows were chosen to be rich in hits. Some 7.9% of all compounds tested hit in one or more screens of this group. Calls come from the whole dose curve; as a rule, active = well fitted curve in the direction sought with a large enough effect; inconclusive = small, poorly fitted or top-dose-only effect, or another doubt; inactive = no such curve, though single readings can be large; an effect the other way counts as inactive or inconclusive. Potency is the fitted concentration of half-maximal effect.

SMILES	HT1080 IDH1KD tx	KB-3-1 tox	KB-V1 MDR tox	SW480 rerep	MCF10A rereplic	HT1080NT lethal
CCOC(CCn1c(SCc2cccc([N+](=O)[O-])c2)nc2ccccc2c1=O)OCC	-27.9%	i	i	6.2%	14.7%	?
CC(C)n1c(N2CCN(S(=O)(=O)c3cccc([N+](=O)[O-])c3)CC2)nc2ccccc21	-25.8%	i	18.4µM*	4.4%	-4.5%	-23.7%
O=C(Nc1ccc(Cl)cc1Cl)[C@@H]1CC=C[C@@H]2CCN(C3CCCCC3)C(=O)[C@@H]21	.	i	i	.	.	.
Cc1c(/C=N/NC(=O)c2ccc(O)cc2)c2ccccn2c1C(=O)c1ccc(F)cc1	?	?	18.4µM*	-10.3%	29.0%	?
COc1cc(C2c3cc4c(cc3OC(N3CCCCC3)C2C)OCO4)cc(OC)c1O (stereo unspecified)	-21.4%	?	?	?	?	-10.5%
CCOc1ccc(-c2cc(N3C(=O)Nc4ccccc4N3O)n[nH]2)cc1	20.6µM*	i	i	?	?	16.4µM*
NC(=O)C1CCN(c2ncc(-c3cccc(N4CCCCC4)c3)s2)CC1	.	i	i	.	.	.
COc1ccc2c(c1)C(=O)N(Cc1ccccc1)C(=O)C2(C)C	-9.2%	i	i	28.9%	-0.7%	-5.2%
Cn1cnc([N+](=O)[O-])c1Oc1ccccc1	-15.2%	i	i	-0.5%	?	-12.5%
O=C(Nc1ccc(F)cc1)C1(S(=O)(=O)c2ccc(Cl)cc2)CC1	?	i	i	?	-3.6%	3.6%
O=C(/C=C/Nc1ccc([N+](=O)[O-])cc1Br)c1cccc2ccccc12	1.4%	23.1µM*	i	?	2.5%	-3.6%
CN(C)c1ccc(C(c2ccc(N(C)C)cc2)C(O)c2ccccc2)cc1 (stereo unspecified)	16.0%	i	16.4µM*	-2.5%	22.7%	11.4%
COc1ccccc1C1=NN(C(=S)Nc2ccccc2)C(c2ccco2)C1 (stereo unspecified)	-5.9%	?	14.6µM*	?	13.0%	-1.5%
CCCCCCCCCC[n+]1cccc2c3ccccc3ccc21	2.31µM*	1.16µM*	i	20.9%	30.7%	4.11µM*
COc1cccc(Cn2c(-c3nonc3N)nc3ccccc32)c1	2.06µM*	2.91µM*	11.6µM*	4.61µM*	2.59µM*	2.59µM*
CCOc1ccc2oc(C(=O)N3CC(C)OC(C)C3)c(C)c2c1 (stereo unspecified)	-1.6%	i	i	-5.2%	1.1%	1.1%
Cc1cccc(N2CCN(C(=O)Cn3ncc4c5ccccc5n(C)c4c3=O)CC2)c1C	.	i	i	.	.	.
CCn1c(C(=O)NCc2ccc(OC)cc2)cc2sc(Cl)cc21	.	i	i	.	.	.
CC(=O)C1=CCC(c2cccc(Cl)c2)N(S(=O)(=O)c2ccc(C)cc2)C1 (stereo unspecified)	14.6µM*	i	i	.	.	?
CCn1c(-c2cc(OC)c(OC)c(OC)c2)n[nH]c1=S	7.1%	i	10.3µM*	4.1%	-7.5%	9.0%
CN1CCN(CC(O)(c2ccc(Cl)cc2)c2ccc(Cl)cc2)CC1	20.6µM*	i	i	28.4%	-1.4%	18.4µM*
Cc1cc(OCC(=O)NCCN2CCOCC2)c2c(C)c(C)c(=O)oc2c1	-0.5%	i	i	-0.4%	-3.5%	1.4%
COc1ccccc1-n1cnc2cc(NCc3ccco3)ccc21	?	0.581µM*	2.59µM*	1.46µM*	2.06µM*	5.17µM*
O=C(CSc1nc2ccsc2c(=O)n1Cc1ccc(C(=O)O)cc1)NCc1ccco1	21.1%	i	i	0.2%	0.5%	15.1%
OC(CN1CCN(c2ccccc2Cl)CC1)c1ccccc1 (stereo unspecified)	?	?	i	23.1µM*	?	16.4µM*
SMILES	HT1080 IDH1KD tx	KB-3-1 tox	KB-V1 MDR tox	SW480 rerep	MCF10A rereplic	HT1080NT lethal
O=C(COC(=O)c1ccc[n+]([O-])c1)Nc1cc([N+](=O)[O-])ccc1Cl	-4.1%	i	i	-4.1%	-0.7%	-5.2%
COc1ccccc1CNc1nc(NCc2ccccc2)nc2ccsc12	18.4µM*	i	i	.	.	25.9µM*
C=CCOC(=O)c1sc(NC(=O)c2ccc(OC)cc2)nc1C	1.84µM*	i	i	0.4%	10.5%	?
C[C@H](CO)N1C[C@H](C)[C@H](CN(C)Cc2ccncc2)Oc2ccc(NC(=O)Nc3ccc(C(F)(F)F)cc3)cc2CC1=O	?	6.51µM*	i	?	?	?
COc1ccc(S(=O)(=O)N2CCOCC2)cc1NC(=O)COc1cccnc1[N+](=O)[O-]	-0.4%	i	i	-9.0%	0.581µM*	8.9%
CC(C)(C)OC(=O)N1CCC(c2c(C(=O)NCc3ccco3)cnn2-c2ccc(F)cc2F)CC1	.	i	i	.	.	.
CCOc1ccc(C(=O)COC(=O)Cn2[nH]c(=O)c3ccccc3c2=O)cc1	7.8%	i	i	.	.	4.7%
C=CCN(CC=C)Cc1c(O)ccc2c(=O)c(-c3ccccc3)coc12	?	i	i	?	20.6µM*	?
Cc1ccc(NC(=O)CSc2nnc(C3CC3)n2CC2CCCO2)cc1C (stereo unspecified)	10.7%	i	i	9.8%	-0.5%	5.9%
CCC(=O)N1CCc2cc(Br)cc(S(=O)(=O)NCc3ccccc3OC)c21	-1.6%	i	?	-3.3%	8.1%	9.7%
O=c1c2ccccc2nc(-c2ccoc2)n1CCc1ccccc1	-1.1%[9.24 µM]	?	11.6µM*	8.2%	?	-24.8%
COc1ccccc1CCC(=O)Nc1ccc2c(c1)c(=O)n(C)n2-c1cccs1	?	3.26µM*	i	.	.	?
N#C/C(=N\Nc1cccc(C(F)(F)F)c1)C(=O)c1ccsc1	?	16.4µM*	3.26µM*	-14.7%	?	4.61µM*
Cc1ccc(NC(=O)c2ccc(S(=O)(=O)N3CCCCC3)cc2)cc1	-3.8%	i	i	-12.1%	0.4%	8.0%
CCN(CC(=O)Nc1ccc(OC)cc1)C(=O)Cc1coc2cc(C)c(C)cc12	-7.3%	i	16.4µM*	-0.7%	-0.6%	-1.0%
CC1(C(=O)NS(=O)(=O)c2ccc(F)cc2F)CCN1C(=O)Cc1ccc(-c2ccccc2)cc1 (stereo unspecified)	4.2%	i	i	.	.	6.0%
COCCc1ccc(OC2(C)CCN(Cc3cccc(OCOC)c3)C2)cc1 (stereo unspecified)	0.5%	i	i	.	.	16.1%
NC(=O)c1ccsc1NC(=O)CCS(=O)(=O)c1ccc(Cl)cc1	-0.5%	i	i	15.5%	3.5%	5.7%
Cc1[nH]c(C)c(S(=O)(=O)NCc2ccc(F)cc2)c1C(=O)N1CCCCC1	9.6%	i	i	-1.6%	8.3%	3.7%
COc1ccc(CN2C(=O)C(CC(=O)NCCCCc3ccccc3)CC(C(=O)N3CCCCCC3)=C2C)cc1 (stereo unspecified)	-6.2%	.	i	.	.	-2.5%
CCN(CC)S(=O)(=O)c1cc([N+](=O)[O-])ccc1NNC(=O)Nc1ccc(Cl)c(Cl)c1	4.11µM*	5.8µM*	?	26.7%	?	5.8µM*
Cc1ccc(S(=O)(=O)N2CCN(C(=O)C(O)c3ccccc3)CC2)cc1 (stereo unspecified)	13.3%	i	?	.	.	19.4%
